In all, about 50,000 compounds went through this assay and about 800 (1.6%) showed an effect of 50% or more. Only a selection was taken, and strong results are over-represented in it overall.

For this experiment, the target named is Bcl-2-like protein 10 (Homo sapiens) (UniProt Q9HD36). Kind of experiment: Phenotype converters, Bcl-B/TR3 peptide binding displacement, primary biochemical FP (AID 1240).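 Also: 0% = Bcl-B with tracer peptide and DMSO and 100% = tracer peptide lacking Bcl-B.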 The conditions noted are these: GST-Bcl-B / FITC-TR3 peptide fluorescence polarization; stronger effect = higher value; compound at 3.75 mg/L. For orientation: In fluorescence polarisation assays a small probe gives low polarisation when free and higher when bound to something large.
Bcl-2-like protein 10 (Homo sapiens), sequence (Q9HD36 whole entry, looked up): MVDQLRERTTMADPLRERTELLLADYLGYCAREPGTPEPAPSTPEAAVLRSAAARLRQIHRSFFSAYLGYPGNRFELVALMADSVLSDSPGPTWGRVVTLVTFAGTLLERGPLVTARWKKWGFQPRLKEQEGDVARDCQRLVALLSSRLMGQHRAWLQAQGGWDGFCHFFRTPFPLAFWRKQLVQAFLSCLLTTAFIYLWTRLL
With `CCc1ccccc1NC1=C(Cl)C(=O)N(c2ccc(C)cc2C)C1=O`, the displacement was 16.8%.

Consider `CCOC(=O)C1=C(C)N=c2s/c(=C\c3cccc([N+](=O)[O-])c3)c(=O)n2C1c1ccc(C)cc1` (stereo unspecified), for which the displacement turned out to be 16.1%.

Regarding `Cc1cccc(N2C(=O)Cn3c2nc2c3c(=O)n(C)c(=O)n2C)c1`, the displacement was found to be -5.8%.

In the case of `CCOC(=O)c1c(NC(=O)c2cccc(Cl)c2)sc(C(=O)Nc2cccc(C(F)(F)F)c2)c1C`, the displacement is -3.3%.

For the molecule `COC(=O)C1=C(C)N=c2s/c(=C/c3ccc(F)cc3)c(=O)n2C1c1ccc(OC)cc1` (stereo unspecified), the displacement amounted to 5.7%.

For the molecule `CCOc1ccccc1NC(=O)c1c(NC(=O)c2ccccc2Br)sc2c1CCCC2`, the displacement is -3.8%.

For `COc1cc(/C=C/C(=O)c2ccc(C)cc2)cc(OC)c1OC`, the displacement worked out at 1.6%.

Regarding `CNCCOc1nc(-c2ccccc2)cc(-c2ccccc2)n1`, the displacement was -7.8%.

In the case of `COc1ccccc1C1=N/C(=C\c2ccc([N+](=O)[O-])cc2)C(=O)O1`, the displacement worked out at 27.4%.

As to `Cc1ccc(OCCOc2ccc(Br)cc2C=C2C(=O)NC(=S)NC2=O)cc1`, the displacement is -23.5%.

On to `COc1ccc(/C=C2/C=C(c3ccccc3)OC2=O)cc1`, for which the displacement was -15.2%.

As for `COc1cc(C=C2C(=O)NC(=O)NC2=O)ccc1OCCO`, the displacement came to -2.4%.

Consider `O=C(NC(=S)NC1CCSC1=O)c1ccco1` (stereo unspecified), for which the displacement is 1%.

Consider `Cn1c(/C=C/c2c[nH]c3ccccc23)nc2ccccc2c1=O`, for which the displacement was determined as 108%.

As for `Cc1ccc(/C=C/C(=O)Nc2cccc3cccnc23)o1`, the displacement was 91.4%.

`COc1ccc(/C=C2\SC(=S)N(NC(=O)c3cccnc3)C2=O)cc1`: the displacement worked out at 3.4%.

For the molecule `COc1cc(Br)cc(/C=C(\C#N)C(=O)NC2CCCCC2)c1O`, the displacement came to -5.3%.

On to `CCOc1cc(/C=C2\SC(=S)NC2=O)ccc1OC(C)=O`, for which the displacement is 12%.

Take `O=C(CN(c1cccc([N+](=O)[O-])c1)S(=O)(=O)c1ccccc1)NCC1CCCO1` (stereo unspecified): the displacement is -4.4%.

Consider `O=c1oc2c(CN3CCOCC3)c(O)ccc2cc1-c1nc2ccccc2s1`, for which the displacement was found to be 118%.

Turning to `COc1ccc(OC(C)C(=O)Nc2ccc(N(C)C)cc2)cc1` (stereo unspecified), the displacement was 9.1%.

Consider `CCc1ccc(/C=C2/C(=O)NC(=O)N2C(C)=O)cc1`, for which the displacement amounted to 13.8%.

Regarding `CCOc1ccc(Cc2c(C)nc3c(C)cccc3c2Cl)cc1`, the displacement stood at -5.7%.

For the molecule `COc1cc(/C=C2/C(=O)NC(=O)N(c3ccccc3C)C2=O)ccc1OCCOc1ccccc1`, the displacement is 69.3%.

Take `COc1ccccc1-c1coc2cc(OC(=O)c3ccc(Cl)cc3)ccc2c1=O`: the displacement was -2%.

Regarding `COc1cc(/C=C2\C(=O)NC(=O)N(c3cccc(Br)c3)C2=O)cc(Cl)c1O`, the displacement turned out to be 4.4%.

`O=C(O)c1ccc(Cl)c(-c2ccc(C=C3C(=O)c4ccccc4C3=O)o2)c1`: the displacement worked out at 99.1%.

On to `Cc1ccc(CNC(=O)c2ccc([N+](=O)[O-])cc2Cl)cc1`, for which the displacement was 0.9%.

With `C=CCN1C(=O)C(Cc2ccccc2)S/C1=N/N=C/c1ccccc1` (stereo unspecified), the displacement is 3%.

In the case of `Oc1cc(OCc2ccccc2Cl)ccc1-c1[nH]ncc1-c1ccccc1`, the displacement was 77.4%.

For `CCOC(=O)c1cc(C#N)c(SCc2ccccc2)[nH]c1=O`, the displacement stood at -2.6%.

For the origin of these results see PubChem BioAssay AID1240 (Sanford-Burnham Center for Chemical Genomics, 2008).
